{
  "source": "PubChem BioAssay (NCATS)",
  "key": {"[1]": {"system": "Zika virus NS2B-NS3 protease (unlinked complex)", "assay": "Primary screen GU Rhodamine qHTS for Zika virus inhibitors: Unlinked NS2B-NS3 protease assay (AID 1347159); further: nearly all actives have a fitted effect of over 60% in size", "procedure,_shortened": "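Noncovalent NS2B hydrophilic domain/NS3 protease complex (25 nM final) in 10 mM Tris-HCl pH 8.0, 0.01% Tween 20, preincubated 15 min with compounds (up to 114 microM), then 1.5 microM Rhodamine110 substrate. Fluorescence change over 15 min fitted to 4-parameter Hill.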"}, "[2]": {"system": "Zika virus NS2B-NS3 protease (linked construct)", "assay": "Primary screen NINDS Rhodamine qHTS for Zika virus inhibitors (AID 1347160); further: nearly all actives have a fitted effect of over 55% in size", "procedure,_shortened": "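Purified NS2B-NS3 protease with the NS2B hydrophilic domain joined by a flexible linker (25 nM) in 10 mM Tris-HCl pH 8.0, 0.01% Tween 20, preincubated 15 min at RT with compound; Rhodamine110 peptide substrate 1.5 µM; fluorescence change over 15 min; 4-parameter Hill fit.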"}},
  "note": "Results filed as inconclusive are left out. Where a call stands in place of a potency, no number is given. A number with no mark means an inactive call. Activity calls are given as the source filed them. The call rests on the fitted dose curve; in most records, active means well fitted inhibition curve with a large enough effect; inconclusive means small, poorly fitted or top-dose-only effect; inactive means no such curve, though single readings can be large or run the other way. Potency means the concentration at half of the fitted maximal effect.",
  "data": [
    {"smiles": "CC1CCCC(O)CC(=O)c2c(O)cc(O)cc2CC(=O)O1", "note": "(configuration not stated)", "values": [
      {"measurement": "Potency", "setting": "[1]", "value": "inactive"},
      {"measurement": "Potency", "setting": "[2]", "value": "inactive"}
    ]},
    {"smiles": "COC1C(OC(=O)/C=C/C=C/C=C/C=C/C(=O)O)CCC2(CO2)C1C1(C)OC1CC=C(C)C", "note": "(configuration not stated)", "values": [
      {"measurement": "Potency", "setting": "[1]", "value": "8.91 µM (active)"}
    ]},
    {"smiles": "O=C(NCCN1CCC(n2c(=O)[nH]c3ccccc32)CC1)c1cc2cc(F)ccc2[nH]1", "values": [
      {"measurement": "Potency", "setting": "[1]", "value": "inactive"},
      {"measurement": "Potency", "setting": "[2]", "value": "inactive"}
    ]},
    {"smiles": "Nc1nc(O)c(C2=C3C(=Nc4ccccc43)C(=O)NCC2)[nH]1", "values": [
      {"measurement": "Potency", "setting": "[1]", "value": "inactive"},
      {"measurement": "Potency", "setting": "[2]", "value": "inactive"}
    ]},
    {"smiles": "CCc1cccc(CC)c1-n1c(C=C(C)C)c(C(=O)N2CCNCC2)cc(-c2nc(-c3ccc(C(F)(F)F)cc3)cs2)c1=O", "values": [
      {"measurement": "Potency", "setting": "[1]", "value": "inactive"},
      {"measurement": "Potency", "setting": "[2]", "value": "inactive"}
    ]},
    {"smiles": "C/C=C(\\C)C(=O)O[C@H]1C=CC(=O)O[C@H]1/C=C/[C@@H](O)[C@H](C)O", "values": [
      {"measurement": "Potency", "setting": "[1]", "value": "inactive"},
      {"measurement": "Potency", "setting": "[2]", "value": "inactive"}
    ]},
    {"smiles": "CC(C)c1c(O)ccc2c1CC[C@H]1C(C)(C)CCC[C@]21C", "values": [
      {"measurement": "Potency", "setting": "[1]", "value": "14.1 µM (active)"},
      {"measurement": "Potency", "setting": "[2]", "value": "22.4 µM (active)"}
    ]},
    {"smiles": "CS(=O)(=O)Nc1ccc2oc3c(OC(F)F)ccc(C(=O)Nc4c(Cl)cncc4Cl)c3c2c1", "values": [
      {"measurement": "Potency", "setting": "[1]", "value": "inactive"},
      {"measurement": "Potency", "setting": "[2]", "value": "inactive"}
    ]},
    {"smiles": "Cc1onc(-c2ccccc2)c1C(=O)N1CCN(c2ccc([N+](=O)[O-])cc2Cl)CC1", "values": [
      {"measurement": "Potency", "setting": "[1]", "value": "inactive"},
      {"measurement": "Potency", "setting": "[2]", "value": "inactive"}
    ]},
    {"smiles": "C=C1C(=O)OC2C=C(C)CC/C=C(\\CO)CC(O)C12", "note": "(configuration not stated)", "values": [
      {"measurement": "Potency", "setting": "[1]", "value": "inactive"},
      {"measurement": "Potency", "setting": "[2]", "value": "inactive"}
    ]},
    {"smiles": "C=C1C(=O)OC2/C=C(\\COC(C)=O)CC/C=C(\\C=O)CC(OC(=O)CC(C)C)C12", "note": "(configuration not stated)", "values": [
      {"measurement": "Potency", "setting": "[1]", "value": "inactive"},
      {"measurement": "Potency", "setting": "[2]", "value": "inactive"}
    ]},
    {"smiles": "O=C(OC1CN2CCC1CC2)N1CCc2ccccc2C1c1ccccc1", "note": "(configuration not stated)", "values": [
      {"measurement": "Potency", "setting": "[1]", "value": "inactive"},
      {"measurement": "Potency", "setting": "[2]", "value": "inactive"}
    ]},
    {"smiles": "COC1CC(O[C@H]2CC[C@]3(C)C4CC[C@]5(C)C(C6=CC(=O)OC6)=CCC56OC46CC[C@@H]3C2)OC(C)C1O[C@@H]1O[C@H](CO[C@@H]2O[C@H](CO)[C@@H](O)[C@H](O)[C@H]2O)[C@@H](O)[C@H](O)[C@H]1O", "note": "(some centres not stated)", "values": [
      {"measurement": "Potency", "setting": "[1]", "value": "inactive"},
      {"measurement": "Potency", "setting": "[2]", "value": "inactive"}
    ]},
    {"smiles": "Fc1ccc(-c2nc(C3CCNCC3)sc2-c2ccnc(NC3CC3)n2)cc1", "values": [
      {"measurement": "Potency", "setting": "[1]", "value": "inactive"},
      {"measurement": "Potency", "setting": "[2]", "value": "inactive"}
    ]},
    {"smiles": "CN1CCN(Cc2ccc(NC(=O)Cc3ccc(Oc4cc(NC(=O)C5CC5)ncn4)cc3)cc2C(F)(F)F)CC1", "values": [
      {"measurement": "Potency", "setting": "[1]", "value": "inactive"},
      {"measurement": "Potency", "setting": "[2]", "value": "inactive"}
    ]},
    {"smiles": "CC(=O)O[C@H]1CC(C)(C)CC2[C@]13CO[C@@]21CCC2[C@@]4(C)CC[C@H](O[C@@H]5OC[C@H](O[C@@H]6O[C@H](CO)[C@@H](O)[C@H](O)[C@H]6O[C@@H]6OC[C@@H](O[C@@H]7O[C@H](CO)[C@@H](O)[C@H](O)[C@H]7O)[C@H](O)[C@H]6O)[C@H](O)[C@H]5O[C@@H]5O[C@H](CO)[C@@H](O)[C@H](O)[C@H]5O)[C@@](C)(CO)C4CC[C@@]2(C)[C@]1(C)C[C@H]3O", "note": "(some centres not stated)", "values": [
      {"measurement": "activity change, negative = inhibition", "setting": "[1]", "value": "0.509% [at 19.1 µM]"},
      {"measurement": "activity change, negative = inhibition", "setting": "[2]", "value": "-9.67% [at 10.7 µM]"}
    ]},
    {"smiles": "CC1=C(C(=O)Nc2cc(Cl)ccc2Cl)C(c2ccco2)C2=C(CCCC2=O)N1", "note": "(configuration not stated)", "values": [
      {"measurement": "Potency", "setting": "[1]", "value": "inactive"},
      {"measurement": "Potency", "setting": "[2]", "value": "inactive"}
    ]},
    {"smiles": "CC(=O)OC1C(O)CC2(C)C(CCC3(C)C2CC=C2C4C5(CCC(CO[C@@H]6O[C@H](CO)[C@@H](O)[C@H](O)[C@H]6O)(OC5=O)C4(C)O)C(O)CC23C)C1(C)C", "note": "(some centres not stated)", "values": [
      {"measurement": "Potency", "setting": "[1]", "value": "inactive"},
      {"measurement": "Potency", "setting": "[2]", "value": "inactive"}
    ]},
    {"smiles": "COC1CCN(C(=O)c2cc(Cc3n[nH]c(=O)c4ccccc34)ccc2F)CC1", "values": [
      {"measurement": "Potency", "setting": "[1]", "value": "inactive"},
      {"measurement": "Potency", "setting": "[2]", "value": "inactive"}
    ]},
    {"smiles": "Cc1c[nH]c2ncnc(N3CCC(CN)(C(=O)Nc4cccc(OC(=O)N(C)C)c4)CC3)c12", "values": [
      {"measurement": "Potency", "setting": "[1]", "value": "inactive"},
      {"measurement": "Potency", "setting": "[2]", "value": "inactive"}
    ]},
    {"smiles": "O=S1(=O)CCN(Cc2cc(NCC3CCOCC3)c3[nH]c(-c4ccccc4)cc3c2)CC1", "values": [
      {"measurement": "Potency", "setting": "[1]", "value": "inactive"},
      {"measurement": "Potency", "setting": "[2]", "value": "inactive"}
    ]},
    {"smiles": "C=C1C(=O)O[C@@H]2C[C@]3(C)[C@@H](CCC(C)O)[C@@H]3C[C@H]12", "note": "(some centres not stated)", "values": [
      {"measurement": "Potency", "setting": "[1]", "value": "inactive"},
      {"measurement": "Potency", "setting": "[2]", "value": "inactive"}
    ]},
    {"smiles": "Cn1cc(-c2ccc3c(c2)CCN3C(=O)Cc2cccc(C(F)(F)F)c2)c2c(N)ncnc21", "values": [
      {"measurement": "Potency", "setting": "[1]", "value": "inactive"},
      {"measurement": "Potency", "setting": "[2]", "value": "inactive"}
    ]},
    {"smiles": "Cn1cc(-c2ccc(S(=O)(=O)n3ccc(/C=C/C(=O)Nc4ccccc4N)c3)cc2)cn1", "values": [
      {"measurement": "Potency", "setting": "[1]", "value": "inactive"},
      {"measurement": "Potency", "setting": "[2]", "value": "inactive"}
    ]},
    {"smiles": "COc1ccc(C2(CNC(=O)c3ccc(NC(=O)c4ccco4)cc3)CCOCC2)cc1", "values": [
      {"measurement": "Potency", "setting": "[1]", "value": "inactive"},
      {"measurement": "Potency", "setting": "[2]", "value": "inactive"}
    ]},
    {"smiles": "O=C(CNC(=O)c1cccc(C(F)(F)F)c1)N[C@@H]1CCN(Cc2ccc(Cl)cc2)C1", "values": [
      {"measurement": "Potency", "setting": "[1]", "value": "inactive"},
      {"measurement": "Potency", "setting": "[2]", "value": "inactive"}
    ]},
    {"smiles": "C=C1C(=O)O[C@@H]2C(OC(=O)/C(C)=C\\C)/C(C)=C\\C(=O)/C=C(\\C)C[C@H](O)[C@@H]12", "note": "(some centres not stated)", "values": [
      {"measurement": "Potency", "setting": "[1]", "value": "inactive"},
      {"measurement": "Potency", "setting": "[2]", "value": "inactive"}
    ]},
    {"smiles": "Cc1ccccc1C(C(=O)NC1CCCCC1)N(C(=O)Cn1cnc2ccccc21)c1cccc(F)c1", "note": "(configuration not stated)", "values": [
      {"measurement": "Potency", "setting": "[1]", "value": "inactive"},
      {"measurement": "Potency", "setting": "[2]", "value": "inactive"}
    ]},
    {"smiles": "CCOc1nc(NC(=O)Cc2cc(OC)ccc2OC)cc(N)c1C#N", "values": [
      {"measurement": "Potency", "setting": "[1]", "value": "inactive"},
      {"measurement": "Potency", "setting": "[2]", "value": "inactive"}
    ]}
  ]
}
